# Test results reported in ChEMBL document CHEMBL3988442, “University of Dundee, Small-Polar-MMV Screening Library” (2021).
# For some assays here: Results with a measured potency or affinity are listed apart.
# Experiments:
# Design in all cases: scale not given: direction of the effect not stated beside the values
# [1] = molecular target: Protein translocase subunit SecA (Escherichia coli (strain K12)) (UniProt P10408); assay: Assay to Identify E. coli SecA ATPase Inhibitors; type: functional; conditions: 30 µM
# Sequence of Protein translocase subunit SecA (Escherichia coli (strain K12)) (P10408 whole entry): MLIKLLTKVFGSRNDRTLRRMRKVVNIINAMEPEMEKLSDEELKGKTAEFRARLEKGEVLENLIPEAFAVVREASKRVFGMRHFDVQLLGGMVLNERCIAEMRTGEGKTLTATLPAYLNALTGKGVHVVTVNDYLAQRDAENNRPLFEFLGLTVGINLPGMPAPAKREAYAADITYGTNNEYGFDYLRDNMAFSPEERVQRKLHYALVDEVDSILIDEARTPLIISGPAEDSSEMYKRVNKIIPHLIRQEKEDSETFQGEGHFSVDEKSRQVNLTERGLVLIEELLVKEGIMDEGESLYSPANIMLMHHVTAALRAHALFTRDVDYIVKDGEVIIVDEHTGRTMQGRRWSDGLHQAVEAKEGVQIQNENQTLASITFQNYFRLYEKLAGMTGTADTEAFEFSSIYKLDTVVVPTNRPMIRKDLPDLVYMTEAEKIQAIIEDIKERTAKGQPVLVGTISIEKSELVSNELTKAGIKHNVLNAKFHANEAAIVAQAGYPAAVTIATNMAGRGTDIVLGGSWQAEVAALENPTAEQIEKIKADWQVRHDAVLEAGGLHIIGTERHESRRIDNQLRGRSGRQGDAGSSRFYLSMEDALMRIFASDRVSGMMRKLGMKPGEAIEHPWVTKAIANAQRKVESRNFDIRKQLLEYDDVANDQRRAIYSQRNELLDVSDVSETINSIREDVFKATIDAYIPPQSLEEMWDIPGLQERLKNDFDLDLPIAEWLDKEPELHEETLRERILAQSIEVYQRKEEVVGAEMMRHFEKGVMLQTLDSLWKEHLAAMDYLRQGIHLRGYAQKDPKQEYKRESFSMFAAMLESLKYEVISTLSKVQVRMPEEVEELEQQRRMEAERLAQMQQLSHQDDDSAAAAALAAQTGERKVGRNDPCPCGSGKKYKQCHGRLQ
# [2] = molecular target: T1, Ubiquitin-activating enzyme e1, putative (Leishmania donovani (strain BPK282A1)) (UniProt E9BSI1); assay: Leishmania donovani Ubiquitin Activating Enzyme (LdE1); type: functional; conditions: 30 µM
# T1 sequence (whole entry): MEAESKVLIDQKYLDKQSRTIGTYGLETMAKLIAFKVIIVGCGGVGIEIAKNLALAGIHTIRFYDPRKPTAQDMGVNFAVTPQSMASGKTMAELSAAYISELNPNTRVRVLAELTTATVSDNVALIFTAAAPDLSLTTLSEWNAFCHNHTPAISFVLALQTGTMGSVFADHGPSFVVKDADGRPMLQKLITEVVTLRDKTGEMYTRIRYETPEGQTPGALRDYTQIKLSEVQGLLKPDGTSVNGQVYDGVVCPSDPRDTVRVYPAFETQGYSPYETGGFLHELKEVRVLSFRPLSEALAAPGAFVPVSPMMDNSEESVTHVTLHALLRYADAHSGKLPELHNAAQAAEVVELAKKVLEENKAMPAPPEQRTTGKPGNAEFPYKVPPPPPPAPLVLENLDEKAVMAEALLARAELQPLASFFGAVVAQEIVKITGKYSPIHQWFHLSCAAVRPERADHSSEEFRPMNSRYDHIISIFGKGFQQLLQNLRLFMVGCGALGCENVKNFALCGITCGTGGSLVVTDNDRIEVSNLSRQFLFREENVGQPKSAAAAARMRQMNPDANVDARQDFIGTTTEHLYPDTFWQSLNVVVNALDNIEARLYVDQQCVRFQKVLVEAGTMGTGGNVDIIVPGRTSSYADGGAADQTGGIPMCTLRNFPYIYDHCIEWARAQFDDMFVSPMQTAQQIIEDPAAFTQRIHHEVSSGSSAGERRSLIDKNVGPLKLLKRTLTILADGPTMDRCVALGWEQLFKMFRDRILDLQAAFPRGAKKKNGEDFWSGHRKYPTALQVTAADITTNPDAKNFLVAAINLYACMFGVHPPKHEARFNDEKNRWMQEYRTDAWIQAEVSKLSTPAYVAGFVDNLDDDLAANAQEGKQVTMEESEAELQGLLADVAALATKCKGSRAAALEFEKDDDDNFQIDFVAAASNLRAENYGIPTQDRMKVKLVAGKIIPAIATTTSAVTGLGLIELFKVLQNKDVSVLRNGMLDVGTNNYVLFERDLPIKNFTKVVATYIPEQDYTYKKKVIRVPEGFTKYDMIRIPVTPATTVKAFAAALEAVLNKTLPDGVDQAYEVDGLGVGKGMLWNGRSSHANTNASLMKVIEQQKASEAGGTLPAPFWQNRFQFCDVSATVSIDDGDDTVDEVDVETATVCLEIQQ
# [3] = molecular target: Sialic acid-binding Ig-like lectin 9 (Homo sapiens) (UniProt Q9Y336); assay: Hs-Siglec9 ALPHAscreen SOP 20170721; conditions: 10 µM
# Sequence of Sialic acid-binding Ig-like lectin 9 (Homo sapiens) (Q9Y336 whole entry): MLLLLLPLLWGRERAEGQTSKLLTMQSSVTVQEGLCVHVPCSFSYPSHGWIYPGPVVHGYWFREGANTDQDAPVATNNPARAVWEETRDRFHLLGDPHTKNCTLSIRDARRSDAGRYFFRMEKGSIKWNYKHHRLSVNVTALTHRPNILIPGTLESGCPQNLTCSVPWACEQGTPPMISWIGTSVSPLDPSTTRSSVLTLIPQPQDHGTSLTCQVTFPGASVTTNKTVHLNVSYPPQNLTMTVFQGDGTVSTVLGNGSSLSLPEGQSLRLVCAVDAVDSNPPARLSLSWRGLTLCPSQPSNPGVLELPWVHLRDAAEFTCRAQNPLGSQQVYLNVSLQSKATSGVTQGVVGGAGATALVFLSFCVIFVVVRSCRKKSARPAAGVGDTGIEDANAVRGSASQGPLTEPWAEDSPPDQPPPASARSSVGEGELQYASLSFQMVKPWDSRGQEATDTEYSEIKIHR
# Trypanosoma cruzi = assay: Trypanosoma cruzi phosphomannomutase and mannose-1-phosphate guanylyltransferase assay; type: functional; conditions: 10 µM
# [4] = molecular target: T2, Arginase-2, mitochondrial (Homo sapiens) (UniProt P78540); assay: in vitro enzyme assay to detect the production of urea directly proportional to the activity of Arginase II; type: functional; conditions: 33.3 µM; also: in the data most compounds retested in dose-response had high values
# T2 sequence (whole entry): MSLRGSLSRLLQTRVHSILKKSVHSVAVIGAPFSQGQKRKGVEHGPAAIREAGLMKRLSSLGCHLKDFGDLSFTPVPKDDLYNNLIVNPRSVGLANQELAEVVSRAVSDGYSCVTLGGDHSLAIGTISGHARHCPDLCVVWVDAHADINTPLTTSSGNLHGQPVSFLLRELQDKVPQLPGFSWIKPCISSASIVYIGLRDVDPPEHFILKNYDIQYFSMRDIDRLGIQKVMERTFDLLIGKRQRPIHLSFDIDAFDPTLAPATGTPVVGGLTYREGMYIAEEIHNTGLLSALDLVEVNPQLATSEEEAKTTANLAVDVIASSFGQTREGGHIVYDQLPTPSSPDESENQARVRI
# [5] = molecular target: T3, Proteasome subunit beta (Trypanosoma cruzi) (UniProt O96673); assay: Trypanosoma cruzi proteasome chymotrypsin-like activity (TcProtChymo) assay.; also: in the data most compounds retested in dose-response had high values; type: functional; conditions: 9.37 µM
# T3 sequence (whole entry): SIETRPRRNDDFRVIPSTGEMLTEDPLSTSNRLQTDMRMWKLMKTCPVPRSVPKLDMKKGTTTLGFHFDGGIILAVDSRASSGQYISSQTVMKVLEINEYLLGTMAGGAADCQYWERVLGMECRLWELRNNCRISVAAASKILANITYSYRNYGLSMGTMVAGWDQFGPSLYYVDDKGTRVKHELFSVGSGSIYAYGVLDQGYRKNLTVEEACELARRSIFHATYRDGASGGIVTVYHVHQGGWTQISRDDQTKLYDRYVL
# Homo sapiens = species on record: Homo sapiens; assay: To identify inhibition of the IFN signalling (Jak-Stat) pathway via expression of an eGFP reporter gene under the control of an IFN-stimulated response element (ISRE) containing MxA promoter.; type: functional; conditions: 30 µM
# [6] = molecular target: T4, Tyrosyl-tRNA synthetase, putative (Trypanosoma cruzi (strain CL Brener)) (UniProt Q4DSP6); assay: Trypanosoma cruzi tyrosyl tRNA synthetase (TcYRS) _High Tyrosine SOP; type: functional; conditions: 30 µM; also: in the data most compounds retested in dose-response had high values
# T4 sequence (whole entry): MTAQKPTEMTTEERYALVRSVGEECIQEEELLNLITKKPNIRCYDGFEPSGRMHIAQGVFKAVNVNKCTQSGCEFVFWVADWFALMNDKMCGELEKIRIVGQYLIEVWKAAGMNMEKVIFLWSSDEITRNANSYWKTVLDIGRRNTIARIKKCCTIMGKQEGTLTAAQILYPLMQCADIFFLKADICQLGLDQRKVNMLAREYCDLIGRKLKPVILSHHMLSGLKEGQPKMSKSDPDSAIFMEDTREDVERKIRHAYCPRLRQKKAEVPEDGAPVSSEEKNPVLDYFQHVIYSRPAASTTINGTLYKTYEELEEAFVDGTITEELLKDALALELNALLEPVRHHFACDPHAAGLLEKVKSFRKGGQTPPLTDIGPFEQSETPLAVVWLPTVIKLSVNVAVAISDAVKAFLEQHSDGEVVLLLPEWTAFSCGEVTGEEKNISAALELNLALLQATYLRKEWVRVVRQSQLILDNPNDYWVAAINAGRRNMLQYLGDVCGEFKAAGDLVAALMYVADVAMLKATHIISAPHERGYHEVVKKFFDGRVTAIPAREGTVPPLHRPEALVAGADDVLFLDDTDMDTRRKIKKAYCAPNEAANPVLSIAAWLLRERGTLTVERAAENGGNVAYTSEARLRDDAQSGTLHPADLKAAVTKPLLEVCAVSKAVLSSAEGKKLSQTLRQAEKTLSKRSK
# [7] = molecular target: T4, Tyrosyl-tRNA synthetase, putative (Trypanosoma cruzi (strain CL Brener)); assay: Trypanosoma cruzi tyrosyl tRNA synthetase (TcYRS) SOP; type: functional; conditions: 30 µM
# [8] = molecular target: Chromo domain-containing protein 1 (Saccharomyces cerevisiae (strain ATCC 204508 / S288c) (Baker's yeast)) (UniProt P32657); assay: ScCHD-1 Enzyme Inhibition Assay; type: functional; conditions: 30 µM; also: in the data most compounds retested in dose-response had high values
# Sequence of Chromo domain-containing protein 1 (Saccharomyces cerevisiae (strain ATCC 204508 / S288c) (Baker's yeast)) (P32657 whole entry, the tested form may be a part): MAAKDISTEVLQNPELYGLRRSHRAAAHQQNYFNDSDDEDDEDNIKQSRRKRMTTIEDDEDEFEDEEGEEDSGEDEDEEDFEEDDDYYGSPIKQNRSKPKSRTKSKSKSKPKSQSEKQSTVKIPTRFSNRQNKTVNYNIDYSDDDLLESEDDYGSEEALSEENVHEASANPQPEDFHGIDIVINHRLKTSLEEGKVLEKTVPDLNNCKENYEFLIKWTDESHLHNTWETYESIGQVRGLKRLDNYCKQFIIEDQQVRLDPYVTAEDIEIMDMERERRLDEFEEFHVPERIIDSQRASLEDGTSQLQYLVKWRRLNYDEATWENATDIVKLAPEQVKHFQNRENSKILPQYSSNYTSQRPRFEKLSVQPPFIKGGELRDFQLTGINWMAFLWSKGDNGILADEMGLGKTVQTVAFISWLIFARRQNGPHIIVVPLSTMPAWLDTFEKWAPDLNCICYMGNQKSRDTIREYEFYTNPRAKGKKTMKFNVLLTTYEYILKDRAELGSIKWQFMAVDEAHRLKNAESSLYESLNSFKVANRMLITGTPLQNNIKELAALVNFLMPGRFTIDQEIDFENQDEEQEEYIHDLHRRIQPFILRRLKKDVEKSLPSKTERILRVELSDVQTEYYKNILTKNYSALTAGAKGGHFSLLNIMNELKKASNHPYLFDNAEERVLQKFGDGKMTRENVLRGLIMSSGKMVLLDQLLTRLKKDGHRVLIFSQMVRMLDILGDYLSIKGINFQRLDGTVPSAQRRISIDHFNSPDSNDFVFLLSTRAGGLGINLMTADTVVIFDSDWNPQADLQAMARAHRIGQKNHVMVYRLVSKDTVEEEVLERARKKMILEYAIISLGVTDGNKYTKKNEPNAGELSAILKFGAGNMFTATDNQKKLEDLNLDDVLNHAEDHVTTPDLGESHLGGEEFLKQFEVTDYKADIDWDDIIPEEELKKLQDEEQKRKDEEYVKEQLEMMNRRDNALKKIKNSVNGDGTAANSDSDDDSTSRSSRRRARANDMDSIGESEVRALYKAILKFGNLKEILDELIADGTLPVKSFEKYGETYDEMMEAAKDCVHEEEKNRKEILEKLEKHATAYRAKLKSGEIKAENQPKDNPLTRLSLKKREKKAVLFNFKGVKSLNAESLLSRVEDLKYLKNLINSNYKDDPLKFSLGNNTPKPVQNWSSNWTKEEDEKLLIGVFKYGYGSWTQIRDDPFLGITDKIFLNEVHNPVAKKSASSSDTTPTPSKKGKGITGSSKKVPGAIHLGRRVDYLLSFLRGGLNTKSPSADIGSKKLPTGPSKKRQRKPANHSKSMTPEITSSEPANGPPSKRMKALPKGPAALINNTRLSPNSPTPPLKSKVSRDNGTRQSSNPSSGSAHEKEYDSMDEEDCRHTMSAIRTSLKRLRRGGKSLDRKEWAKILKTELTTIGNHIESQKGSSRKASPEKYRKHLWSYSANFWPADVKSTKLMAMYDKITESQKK
SMILES,Percent Effect [1],Percent Effect [2],Percent Effect [3],Percent Effect (Trypanosoma cruzi),Percent Effect [4],Percent Effect [5],Percent Effect (Homo sapiens),Percent Effect [6],Percent Effect [7],Percent Effect [8]
c1cc(CN2Cc3nnn(CC4CC4)c3C(COCC3CC3)C2)co1 (stereo not given),-5.88%,3.9%,10.3%,9.83%,-8.1%,9.62%,-0.188%,3.68%,12.8%,2.41%
c1cnn(Cc2nnc3n2CCCN(CC2CCOCC2)C3)c1,-8.53%,1.3%,-2.75%,-3.02%,-2.83%,3.62%,1.85%,-0.526%,5.13%,2.31%
CC(C)(O)CN1CCN(C(=O)c2cc(Cl)cc3cccnc23)CC1,-3.15%,-5.13%,5.39%,2.54%,6.15%,9.13%,-3.27%,2.39%,1.21%,-5.6%
CCn1nc(C)c(CCNC(=O)C2CCCN(CC(N)=O)C2)c1C (stereo not given),-8.24%,8.11%,27.7%,9.02%,9.44%,5.14%,12.5%,10.1%,17.1%,-5.53%
Cc1cc(NCc2cc3n(n2)CCCN(S(C)(=O)=O)C3)ncn1,-8.82%,2.7%,4.07%,3.59%,5.94%,4.97%,0.911%,3.72%,12.2%,0.638%
O=C1NC2(CCN(Cc3nccs3)CC2)CC1c1ccncc1 (stereo not given),-7.46%,9.09%,9.45%,6.13%,-6.07%,6.8%,-18.5%,3.68%,10.3%,0.471%
COC(=O)CC(c1ccc(OC)c(OC)c1)c1oc(C)cc(=O)c1O (stereo not given),-11%,2.7%,0.92%,-4.75%,-10.1%,4.45%,14.4%,-0.532%,-2.44%,-0.871%
CC(=O)N1C[C@@H](c2ccsc2)[C@@H]2CN(Cc3cccc(Cl)c3)CC[C@@H]21,-3.63%,9.33%,5.9%,-1.97%,7.08%,6.9%,56.9%,9.52%,20%,-24.3%
Cc1ccccc1OCCC(=O)N1CCCC(n2cncn2)C1 (stereo not given),-5.79%,5.13%,4.87%,0.657%,5.33%,4.52%,0.995%,1.44%,10.8%,-3.4%
CC(C)n1ccnc1CN1CCCN(C(=O)c2cccnc2O)CC1,-4.65%,15.4%,-20.6%,5.54%,1.64%,14.9%,-7.69%,10.1%,22.9%,-5.81%
CCN(Cc1cccc2c1OCO2)C(=O)C(C)c1cccnc1 (stereo not given),-0.831%,7.79%,4.03%,5.78%,8.4%,-0.702%,4.49%,3.92%,11.8%,-5.71%
CCCNC(=O)NCc1cccnc1OC,-1.2%,13.3%,0.677%,-0.803%,2.66%,14.2%,18.8%,2.63%,10.3%,-6.38%
Clc1ccc(OCCCN2CCN(c3cnccn3)CC2)cc1,-2.88%,-7.79%,9.41%,-0.933%,-2.66%,-2.63%,3.86%,11.8%,23.5%,-3.92%
Cn1cnc2c1CCN(Cc1csc(-c3ccsc3)n1)C2,-0.725%,0%,-11.7%,-1.41%,3.69%,13.2%,27.3%,11%,13.2%,25%
Cc1cc(CN(C)C(=O)c2ccc(F)cc2Br)no1,-3.65%,10.3%,-16.2%,-5.35%,-1.23%,15.3%,28.1%,3.35%,10.8%,-3.45%
O=C1COC2(COCCN(Cc3ccsc3)C2)CN1c1ccc(F)cc1 (stereo not given),-4.18%,1.3%,13.2%,-5.36%,1.22%,10.3%,-0.829%,4.74%,7.69%,-1.9%
CCCN(C(=O)COC)c1nc2c(s1)CCc1c-2cnn1C,6.68%,52%,21%,-3.16%,23.9%,2.79%,17.9%,-13.8%,-15%,-18.2%
COCC(=O)N1CCC2(CC1)CC(CC(=O)NC1CC1)c1ccccc12 (stereo not given),-8.48%,-1.3%,3.8%,-1.66%,-6.88%,-0.0883%,-8.57%,-0.526%,5.13%,-0.682%
CC(=O)N1CCCn2nc(CNS(=O)(=O)N3CCCCCC3)cc2C1,-5.72%,0%,0.997%,-2.81%,1.75%,11.6%,4.54%,2.66%,9.76%,2.81%
Cc1ccc(NC(=O)N2C[C@H]3CC[C@@H]2CN(Cc2cscn2)C3)cc1,-8.89%,2.7%,16.7%,2.42%,5.25%,4.45%,0.0605%,6.92%,12.2%,0.126%
Cc1cc(C)n(CC2CCCN2CCc2ccncc2)n1 (stereo not given),-5.42%,7.69%,-18.5%,12.5%,-2.87%,17.1%,5.12%,3.35%,20.5%,-3.37%
C1CC(CN2CCOCC3(CCN(C4CCOCC4)C3)C2)CCO1 (stereo not given),-5.96%,9.09%,-7.57%,6.13%,-6.88%,13.7%,3.41%,6.84%,10.3%,0.2%
Cc1cc(NC(=O)NCC(C)N2CCc3ccccc32)no1 (stereo not given),-4.79%,26%,2.28%,-3.54%,1.02%,5.96%,-2.59%,12.8%,21.2%,-6.91%
